Assay results: PubChem BioAssay (Tox21)
Values joined by “and” are separate entries in the source; they are usually repeats but may differ in a detail not shown here. Equal entries are not always repeated. Inconclusive results are not listed. Entries that show only a call come without a potency. Some compounds were tested as several samples or in several runs, with calls that do not always agree. Active and inactive are the calls of the source. Unless noted, the call rests on the fitted dose curve; in most records, active means well fitted curve in the direction sought with a large enough effect in the repeat runs; inconclusive means weak or mixed curves; inactive means no such curve, though single readings can be large; an effect the other way counts as inactive or inconclusive.

How the values were obtained:
[1] = qHTS assay to identify small molecule agonists of the sonic hedgehog signaling (Shh) pathway (AID 1259368; calls by dose curve;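 further: NIH/3T3-derived 3T3Gli1-Luc cells carrying a stable Gli1-driven firefly luciferase reporter; series mostly up to about 92 µM; nearly all actives have a fitted effect of over 15% in size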)
Outline: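 Stable NIH/3T3 Gli1-Luc reporter clone; 24 hr cpd exposure after a 4 hr settling period; luminescence endpoint.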

[2] = qHTS assay to identify small molecule antagonists of the sonic hedgehog signaling (Shh) pathway (AID 1259369; calls by dose curve; further: nearly all actives have a fitted effect of over 45% in size; further: potency means the concentration at half of the fitted maximal effect)
Outline: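 Gli1 transcriptional reporter (firefly Luc) in NIH/3T3 background, conditioned-medium activated. 24hr exposure, luminescence endpoint.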

[3] = qHTS assay to identify small molecule agonists of the androgen receptor (AR) signaling pathway in the presence of an antagonist - cell viability counter screen (AID 1259379);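 further: MDA-kb2 human breast cancer cells carrying an MMTV luciferase reporter; series mostly up to about 92 µM; nearly all actives have a fitted effect of over 25% in size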
Outline: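 Counter screen for cell viability run in parallel with the AR agonist-mode luciferase assay. MDA-kb2 cells were co-treated with nilutamide (3.0uM final) and compounds, then incubated 16 hr at 37C, and CellTiter-Fluor fluorescence was measured.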

[4] = qHTS assay to identify small molecule agonists of the estrogen receptor beta (ER-beta) signaling pathway - cell viability counter screen (AID 1259380); further: nearly all actives have a fitted effect of over 30% in size
Outline: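 In this qHTS counter screen, HEK293T cells carrying an ER-beta/UAS beta-lactamase reporter, grown in 2% charcoal-stripped FBS, received compound for 16 hr; ATP-based CellTiter-Glo luminescence was then read after 30 min at room temperature.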

[5] = qHTS assay to identify small molecule antagonists of the estrogen receptor beta (ER-beta) signaling pathway - cell viability counter screen (AID 1259382);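 further: HEK293T cells carrying ER-beta-UAS-bla reporter stimulated with estradiol; series mostly up to about 92 µM; nearly all actives have a fitted effect of over 55% in size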
Outline: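 HEK293T ER-beta-UAS-bla, 2% charcoal-stripped FBS; compounds + 1nM E2 16 hr 37C; CellTiter-Glo luminescence, 30 min RT.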

[6] = target: Estrogen receptor (Homo sapiens) (UniProt P03372); test: qHTS assay to identify small molecule agonists of the estrogen receptor alpha (ER-alpha) signaling pathway in the presence of an antagonist (AID 1259383; calls by dose curve; further: nearly all actives have a fitted effect of over 15% in size; further: potency means the concentration at half of the fitted maximal effect; on activation: top concentration of the series differs between compounds)
Outline: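 ER-alpha agonism measured under antagonist challenge: 10.0nM ICI-182,780 (final) plus compound, 15 concentrations, 22hr, VM7Luc4E2 ERE-luciferase cells. Read by luminescence.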

[7] = qHTS assay to identify small molecule agonists or antagonists of the thyroid stimulating hormone receptor (TSHR) signaling pathway - wild type cell line counter screen (AID 1259384; calls by dose curve)
Outline: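 Wild-type HEK293 cells were plated 18 h at 37 C/5% CO2, pin-dosed with compound plus Ro20-1724 medium, held 30 min at room temperature, then given cAMP-d2 and anti-cAMP-cryptate; fluorescence was read after 1 h. Fifteen concentrations, triplicate.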

[8] = target: Thyrotropin receptor (Homo sapiens) (UniProt P16473); test: qHTS assay to identify small molecule antagonists of the thyroid stimulating hormone receptor (TSHR) signaling pathway (AID 1259385; calls by dose curve; further: nearly all actives have a fitted effect of over 20% in size)
Outline: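 TSHR-HEK293 cells were plated and held 18 h at 37C/5% CO2, then given compound plus Ro20-1724 and stimulated with TSH at 1.5 ng/mL final. After 30 min at room temperature, cAMP was detected with cAMP-d2/anti-cAMP-cryptate (1 h) by fluorescence.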

[9] = qHTS assay to identify small molecule agonists of the estrogen receptor alpha (ER-alpha) signaling pathway in the presence of an antagonist - cell viability counter screen (AID 1259386);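 further: series mostly up to about 92 µM; cells exposed to compounds for 22 h at 37 °C before the viability read; nearly all actives have a fitted effect of over 30% in size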
Outline: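 Steps: 5-day stripped-FBS culture; seed and incubate 24hr; add ICI-182,780 (10.0nM final); pin 15-point compound titration; incubate 22hr at 37C; add CellTiter-Fluor at 21hr; read fluorescence.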

[10] = target: Progesterone receptor (Homo sapiens) (UniProt P06401); test: qHTS assay to identify small molecule agonists of the progesterone receptor (PR) signaling pathway (AID 1346784; calls by dose curve; further: nearly all actives have a fitted effect of over 30% in size)
Outline: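 Seed PR-UAS-bla HEK 293T cells (2% charcoal-stripped FBS), incubate 6 hr at 37C; add compounds in DMSO, 16 hr at 37C; add LiveBLAzer B/G substrate, 2 hr RT; read fluorescence intensity.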

[11] = target: Progesterone receptor (Homo sapiens) (UniProt P06401); test: qHTS assay to identify small molecule antagonists of the progesterone receptor (PR) signaling pathway (AID 1346795; active means well fitted inhibition curve with a large enough effect in the signal ratio in the repeat runs, not every such curve was filed as active; the % refers to the signal ratio; further: potency means the concentration at half of the fitted maximal effect)
Outline: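 Screening used a GripTite HEK293T line with PR-responsive UAS-beta-lactamase. Cells were challenged with compound in the presence of 1 nM R5020 final for 16 hr at 37C; B/G FRET substrate, 2 hr room temperature, fluorescence.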

[12] = qHTS assay to identify small molecule antagonists of the progesterone receptor (PR) signaling pathway - cell viability counter screen (AID 1346798); further: series mostly up to about 92 µM; nearly all actives have a fitted effect of over 50% in size
Outline: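 Measures cytotoxicity in parallel with the PR antagonist reporter read: HEK293T PR-UAS-bla cells get compound and R5020 for 16 hr, and remaining viable cells are quantified by CellTiter-Glo luminescence.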

[13] = qHTS assay to identify small molecule antagonists of the TGF-beta/Smad signaling pathway - cell viability counter screen (AID 1346824); further: nearly all actives have a fitted effect of over 50% in size
Outline: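 SBE-bla HEK 293T cells were plated overnight at 37 C, then given compounds in DMSO plus TGF-beta1 (added as 0.25 ng/mL solution) for 5 hr. After the bla read, CellTiter-Glo was added to the same wells and luminescence read after 30 min at room temperature.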

[14] = qHTS assay to identify small molecule agonists of the TGF-beta/Smad signaling pathway - cell viability counter screen (AID 1346829); further: top concentration of the series differs between compounds; nearly all actives have a fitted effect of over 45% in size
Outline: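 Here the cytotoxicity of library compounds is measured in SBE-bla HEK 293T cells treated for 5 hr, using CellTiter-Glo added to wells already read for the beta-lactamase reporter.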

[15] = qHTS assay to identify small molecule agonists of the TGF-beta/Smad signaling pathway (AID 1346859; active means well fitted activation curve with a large enough effect in the signal ratio in the repeat runs, not every such curve was filed as active; the % refers to the signal ratio; further: series mostly up to about 77 µM)
Outline: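 Beta-lactamase reporter activity downstream of Smad binding elements was measured in stably transfected HEK 293T cells; compounds were incubated for 5 hr, substrate for 2 hr at room temperature.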

[16] = target: Thyrotropin-releasing hormone receptor (Homo sapiens) (UniProt P34981); test: qHTS assay to identify small molecule antagonists of the thyrotropin-releasing hormone receptor (TRHR) signaling pathway (AID 1346877; active means well fitted inhibition curve with a large enough effect in the repeat runs, not every such curve was filed as active; further: series mostly up to about 51 µM)
Outline: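 Human TRHR in HEK293 cells; inhibition of the intracellular calcium rise triggered by 1 nM TRH was followed by fluorescence over 3 min. Compounds were run at 15 concentrations, three replicates each.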

[17] = qHTS assay to identify small molecule agonists of the progesterone receptor (PR) signaling pathway - cell viability counter screen (AID 1346799; calls by dose curve; further: nearly all actives have a fitted effect of over 45% in size)
Outline: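 Using the same plates as the PR reporter screen, HEK293T PR-UAS-bla cells received compounds for 16 hr at 37C and were then lysed with CellTiter-Glo; luminescence was read 30 min later at room temperature.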

[18] = target: Androgen receptor (Homo sapiens) (UniProt P10275); test: qHTS assay to identify small molecule agonists of the androgen receptor (AR) signaling pathway in the presence of an antagonist (AID 1259381; calls by dose curve; further: nearly all actives have a fitted effect of over 15% in size; further: potency means the concentration at half of the fitted maximal effect)
Outline: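 AR antagonist background: nilutamide 3.0uM final. Cell line: MDA-kb2, MMTV-driven luciferase, responsive to both AR and GR. Exposure 16hr, 37C, no CO2; ONE-Glo luminescence.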

Chain of Estrogen receptor (Homo sapiens) (P03372 whole entry, looked up): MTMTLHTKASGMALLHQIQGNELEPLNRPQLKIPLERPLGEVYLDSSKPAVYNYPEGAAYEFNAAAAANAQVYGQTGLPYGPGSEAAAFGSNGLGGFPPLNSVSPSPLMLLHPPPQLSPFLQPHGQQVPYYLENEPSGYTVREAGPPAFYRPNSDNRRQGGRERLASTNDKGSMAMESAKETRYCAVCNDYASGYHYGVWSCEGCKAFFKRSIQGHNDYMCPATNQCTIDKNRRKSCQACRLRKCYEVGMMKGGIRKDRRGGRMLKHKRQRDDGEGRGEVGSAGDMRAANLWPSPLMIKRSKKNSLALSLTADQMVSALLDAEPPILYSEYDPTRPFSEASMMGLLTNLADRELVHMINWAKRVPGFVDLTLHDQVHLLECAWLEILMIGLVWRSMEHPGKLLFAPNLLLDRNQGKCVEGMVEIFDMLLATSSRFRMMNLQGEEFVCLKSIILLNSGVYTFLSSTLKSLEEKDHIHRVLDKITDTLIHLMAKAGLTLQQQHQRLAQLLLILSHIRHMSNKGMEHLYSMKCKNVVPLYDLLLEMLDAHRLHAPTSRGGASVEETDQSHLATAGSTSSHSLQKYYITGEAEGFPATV
Chain of Progesterone receptor (Homo sapiens) (P06401 whole entry, looked up): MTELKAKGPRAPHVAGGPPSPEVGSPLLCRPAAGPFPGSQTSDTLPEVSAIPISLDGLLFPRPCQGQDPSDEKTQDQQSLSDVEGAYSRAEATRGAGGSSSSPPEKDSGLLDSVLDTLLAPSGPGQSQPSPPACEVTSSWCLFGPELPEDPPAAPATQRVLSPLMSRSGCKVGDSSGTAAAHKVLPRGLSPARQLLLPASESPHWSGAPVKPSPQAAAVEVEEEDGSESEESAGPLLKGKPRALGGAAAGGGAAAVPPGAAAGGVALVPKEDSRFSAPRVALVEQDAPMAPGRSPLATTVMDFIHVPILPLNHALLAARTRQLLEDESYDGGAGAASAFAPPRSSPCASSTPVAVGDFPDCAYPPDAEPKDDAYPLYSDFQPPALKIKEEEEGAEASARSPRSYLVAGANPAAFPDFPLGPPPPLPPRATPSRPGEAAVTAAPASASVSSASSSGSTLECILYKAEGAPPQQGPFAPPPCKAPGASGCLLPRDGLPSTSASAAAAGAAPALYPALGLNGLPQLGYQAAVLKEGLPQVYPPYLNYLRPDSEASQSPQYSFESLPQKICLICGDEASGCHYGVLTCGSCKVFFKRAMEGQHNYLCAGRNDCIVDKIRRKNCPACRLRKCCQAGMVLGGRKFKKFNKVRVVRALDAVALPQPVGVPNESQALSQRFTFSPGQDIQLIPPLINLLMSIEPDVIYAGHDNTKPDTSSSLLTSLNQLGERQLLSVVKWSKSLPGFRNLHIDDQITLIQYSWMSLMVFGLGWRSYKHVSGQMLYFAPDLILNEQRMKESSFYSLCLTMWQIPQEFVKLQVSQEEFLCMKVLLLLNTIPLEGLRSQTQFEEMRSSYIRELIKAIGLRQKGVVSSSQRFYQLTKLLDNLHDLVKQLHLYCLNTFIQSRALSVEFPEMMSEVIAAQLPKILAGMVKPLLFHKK
Chain of Thyrotropin receptor (Homo sapiens) (P16473 whole entry, looked up): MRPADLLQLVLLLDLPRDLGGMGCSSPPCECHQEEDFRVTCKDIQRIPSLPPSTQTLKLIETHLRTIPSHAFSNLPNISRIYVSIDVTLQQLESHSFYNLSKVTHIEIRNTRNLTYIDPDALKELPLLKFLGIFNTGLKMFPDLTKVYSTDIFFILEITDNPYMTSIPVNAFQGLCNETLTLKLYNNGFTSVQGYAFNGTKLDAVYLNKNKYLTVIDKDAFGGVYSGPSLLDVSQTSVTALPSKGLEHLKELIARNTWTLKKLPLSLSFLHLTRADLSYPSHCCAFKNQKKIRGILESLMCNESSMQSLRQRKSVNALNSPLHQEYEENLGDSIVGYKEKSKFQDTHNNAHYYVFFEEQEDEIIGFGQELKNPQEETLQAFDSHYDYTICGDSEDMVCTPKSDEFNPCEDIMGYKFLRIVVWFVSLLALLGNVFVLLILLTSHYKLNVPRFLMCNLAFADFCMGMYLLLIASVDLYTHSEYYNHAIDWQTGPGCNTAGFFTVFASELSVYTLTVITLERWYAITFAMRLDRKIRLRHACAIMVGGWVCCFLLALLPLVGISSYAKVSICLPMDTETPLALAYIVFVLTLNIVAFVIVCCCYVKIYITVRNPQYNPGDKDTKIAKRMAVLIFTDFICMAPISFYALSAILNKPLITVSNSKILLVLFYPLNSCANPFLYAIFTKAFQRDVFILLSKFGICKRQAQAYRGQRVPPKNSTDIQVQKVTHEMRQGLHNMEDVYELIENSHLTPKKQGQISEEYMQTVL
Chain of Thyrotropin-releasing hormone receptor (Homo sapiens) (P34981 whole entry, looked up): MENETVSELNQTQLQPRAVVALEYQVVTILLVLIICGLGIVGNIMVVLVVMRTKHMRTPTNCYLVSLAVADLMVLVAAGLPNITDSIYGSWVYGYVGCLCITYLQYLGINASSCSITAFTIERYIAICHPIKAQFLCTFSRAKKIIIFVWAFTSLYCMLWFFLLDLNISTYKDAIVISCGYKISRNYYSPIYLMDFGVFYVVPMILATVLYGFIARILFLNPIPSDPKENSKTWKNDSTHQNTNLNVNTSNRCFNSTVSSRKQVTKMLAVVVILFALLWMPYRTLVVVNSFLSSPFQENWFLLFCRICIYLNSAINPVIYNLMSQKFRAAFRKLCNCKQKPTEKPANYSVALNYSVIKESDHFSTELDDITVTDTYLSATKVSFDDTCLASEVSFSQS
Chain of Androgen receptor (Homo sapiens) (P10275 whole entry, looked up): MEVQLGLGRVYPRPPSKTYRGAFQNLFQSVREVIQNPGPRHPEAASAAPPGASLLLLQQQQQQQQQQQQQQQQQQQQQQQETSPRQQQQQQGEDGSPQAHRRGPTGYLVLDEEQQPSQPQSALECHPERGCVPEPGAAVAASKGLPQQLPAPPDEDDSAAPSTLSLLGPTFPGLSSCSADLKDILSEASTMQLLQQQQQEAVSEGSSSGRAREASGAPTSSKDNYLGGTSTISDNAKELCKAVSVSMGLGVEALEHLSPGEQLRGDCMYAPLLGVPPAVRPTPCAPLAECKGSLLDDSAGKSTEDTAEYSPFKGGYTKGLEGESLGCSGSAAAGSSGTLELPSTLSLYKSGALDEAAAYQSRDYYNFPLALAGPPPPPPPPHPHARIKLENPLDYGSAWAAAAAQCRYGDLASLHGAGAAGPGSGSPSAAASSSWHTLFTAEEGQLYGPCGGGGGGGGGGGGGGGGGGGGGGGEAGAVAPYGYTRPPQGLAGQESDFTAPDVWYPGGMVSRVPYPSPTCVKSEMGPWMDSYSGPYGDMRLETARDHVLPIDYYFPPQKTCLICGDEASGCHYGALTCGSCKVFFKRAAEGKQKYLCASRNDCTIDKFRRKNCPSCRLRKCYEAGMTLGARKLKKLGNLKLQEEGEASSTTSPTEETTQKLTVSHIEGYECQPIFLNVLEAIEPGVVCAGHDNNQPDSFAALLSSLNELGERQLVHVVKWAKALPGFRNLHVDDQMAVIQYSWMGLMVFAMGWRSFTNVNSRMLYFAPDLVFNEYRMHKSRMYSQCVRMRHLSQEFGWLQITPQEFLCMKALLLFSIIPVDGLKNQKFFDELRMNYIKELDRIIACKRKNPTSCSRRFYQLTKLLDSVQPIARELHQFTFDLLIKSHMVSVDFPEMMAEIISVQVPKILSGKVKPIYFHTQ

## CCCCC/C=C\CCC=O
[1]
  outcome: inactive
[2]
  Potency: inactive
[3]
  Potency: inactive
[4]
  Potency: inactive
[5]
  Potency: inactive
[6]
  Potency: inactive
[7]
  outcome: inactive
[8]
  Potency: inactive
[9]
  Potency: inactive
[10]
  Potency: inactive
[11]
  Potency: inactive
[12]
  Potency: inactive
[13]
  Potency: inactive
[14]
  outcome: inactive
[15]
  outcome: inactive
[16]
  outcome: inactive

## C=CCS(=O)(=O)O
[1]
  outcome: inactive
[2]
  Potency: inactive
[3]
  Potency: inactive
[4]
  Potency: inactive
[5]
  Potency: inactive
[6]
  Potency: inactive
[7]
  outcome: inactive
[8]
  Potency: inactive
[9]
  Potency: inactive
[10]
  Potency: inactive
[12]
  Potency: inactive
[17]
  Potency: inactive
[13]
  Potency: inactive
[14]
  outcome: inactive
[15]
  outcome: inactive
[16]
  outcome: inactive

## O=C1OC(=O)C2CCCCC12 (stereo not given)
[1]
  outcome: inactive
[2]
  Potency: inactive
[3]
  Potency: inactive
[4]
  Potency: inactive
[5]
  Potency: inactive
[6]
  Potency: inactive
[9]
  Potency: inactive
[10]
  Potency: inactive
[11]
  Potency: inactive
[12]
  Potency: inactive
[17]
  Potency: inactive
[13]
  Potency: inactive
[14]
  outcome: inactive
[15]
  outcome: inactive

## CCN(CC)CCOCCOC(=O)C1(c2ccccc2)CCCC1
[1]
  outcome: inactive
[2]
  Potency: inactive
[3]
  Potency: inactive
[4]
  Potency: inactive
[5]
  Potency: inactive
[6]
  Potency: inactive
[7]
  outcome: inactive
[8]
  Potency: inactive
[10]
  Potency: inactive
[11]
  Potency: inactive
[13]
  Potency: inactive
[14]
  outcome: inactive
[15]
  outcome: inactive

## N[C@@H](C(=O)N[C@@H]1C(=O)N2C(C(=O)O)=C(Cl)CS[C@H]12)c1ccccc1
[1]
  activity change: -0.56% [at 8.39 µM] (inactive)
[2]
  activity change, negative = inhibition: -3.06% [at 8.39 µM] (inactive)
[3]
  activity change, negative = cytotoxicity: -6.11% [at 8.39 µM] (inactive)
[4]
  activity change, negative = cytotoxicity: 2.28% [at 8.39 µM] (inactive)
[5]
  activity change, negative = cytotoxicity: 5.71% [at 8.39 µM] (inactive)
[6]
  activation: 0.817% [at 8.39 µM] (inactive)
[7]
  cAMP activity change: -1.5% [at 8.39 µM] (inactive)
[8]
  activity change, negative = inhibition: 1.57% [at 8.39 µM] (inactive)
[10]
  activation: 0.163% [at 8.39 µM] (inactive)
[12]
  activity change, negative = cytotoxicity: 1.94% [at 8.39 µM] (inactive)
[17]
  activity change, negative = cytotoxicity: -11.1% [at 8.39 µM] (inactive)
[13]
  viability change, negative = cytotoxic: -15% [at 6.97 µM] (inactive)
[14]
  activity change, negative = cytotoxicity: -0.75% [at 6.97 µM] (inactive)
[15]
  activation: 1.83% [at 6.97 µM] (inactive)
[16]
  activity, negative = inhibition: 1.85% [at 4.65 µM] (inactive)

## Cc1c(O)cccc1O
[1]
  outcome: inactive
[2]
  Potency: 14 µM (active)
[3]
  Potency: inactive
[4]
  Potency: inactive
[5]
  Potency: inactive
[6]
  Potency: inactive
[9]
  Potency: inactive
[10]
  Potency: inactive
[11]
  Potency: inactive
[12]
  Potency: inactive
[17]
  Potency: inactive
[13]
  Potency: inactive
[14]
  outcome: inactive
[15]
  outcome: inactive
[16]
  outcome: inactive

## O=c1cc(-c2ccccc2)oc2ccccc12
[1]
  outcome: inactive
[2]
  Potency: 15.3 µM (active)
[3]
  Potency: inactive
[4]
  Potency: inactive
[18]
  Potency: inactive and 4.3 µM (active)
[5]
  Potency: inactive
[6]
  Potency: 2.73 µM (active) and 4.06 µM (active)
[9]
  Potency: inactive
[11]
  Potency: 61.1 µM (active)
[13]
  Potency: inactive
[14]
  outcome: inactive
[15]
  outcome: inactive
[16]
  outcome: inactive

## Cc1sccc1Br
[1]
  outcome: inactive
[2]
  Potency: inactive
[3]
  Potency: inactive
[4]
  Potency: inactive
[5]
  Potency: inactive
[6]
  Potency: inactive
[7]
  outcome: inactive
[8]
  Potency: inactive
[9]
  Potency: inactive
[12]
  Potency: inactive
[13]
  Potency: inactive
[15]
  outcome: inactive
[16]
  outcome: inactive
